Hits are enriched below; roughly 2.3% of the tested compounds scored in any of these assays.
BCLXL inh: inhibitors of human Bcl-xL, primary screen, biochemical, fluorescence polarization, HTS | GST-Bcl-xL / FITC-Bim BH3 peptide fluorescence polarization | inhibition, % at 10.9 µM | 320,000 tested, 0.7% active | AID 2129, 2009;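 active = inhibition above the mean of all tested compounds plus 3 SD, cutoff set per campaign, cut at about 30% in these data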;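 note: 0% = DMSO wells and 100% = unlabeled Bim-BH3 peptide competitor; inhibitors lower millipolarization by displacing the labeled peptide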
Target sequence (Q07817 whole entry, looked up): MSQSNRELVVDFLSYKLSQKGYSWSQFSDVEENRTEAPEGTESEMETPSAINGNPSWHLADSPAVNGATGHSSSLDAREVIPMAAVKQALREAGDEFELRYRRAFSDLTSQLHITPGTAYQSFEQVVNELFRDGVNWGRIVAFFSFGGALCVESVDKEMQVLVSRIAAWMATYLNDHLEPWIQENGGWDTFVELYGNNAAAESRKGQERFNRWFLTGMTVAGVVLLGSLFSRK
Mcl1-Bid inh: Mcl-1/Bid binding inhibitors, primary screen, biochemical, TR-FRET, 1536-well | 220,000 tested, 0.97% active | Induced myeloid leukemia cell differentiation protein Mcl-1 (Homo sapiens), Q07820 | inhibition, % at 21.7 µM | TR-FRET Mcl-1/Bid-Dy647 peptide binding;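 active = compounds that cut the binding signal by more than half at the single screening dose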;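 note: His-tagged Mcl-1 with europium anti-His antibody binding Bid BH3 peptide; 0% = Mcl-1 plus peptide wells and 100% = peptide-only wells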
Target sequence (Q07820 whole entry, looked up): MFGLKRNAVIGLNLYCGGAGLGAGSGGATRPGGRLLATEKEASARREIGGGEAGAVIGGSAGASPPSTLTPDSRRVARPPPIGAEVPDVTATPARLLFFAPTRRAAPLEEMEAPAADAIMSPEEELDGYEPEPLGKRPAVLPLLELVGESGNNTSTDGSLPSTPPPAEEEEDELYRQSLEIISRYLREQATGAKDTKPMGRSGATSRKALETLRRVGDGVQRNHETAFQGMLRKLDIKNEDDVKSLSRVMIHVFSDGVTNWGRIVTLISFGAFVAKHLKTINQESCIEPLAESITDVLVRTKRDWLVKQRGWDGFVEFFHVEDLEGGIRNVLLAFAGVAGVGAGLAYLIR
GLD-1 RNA inh: GLD-1/TGE RNA complex disruptors, primary screen, biochemical, fluorescence polarization; purified GLD-1 + fluorescein TGE RNA; inhibition, % at 5.96 µM; 320,000 tested, 0.44% active; AID 2280, 2010;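 active = percent inhibition above a per-plate cutoff, the plate mean of test compounds plus 3 SD, cut at about 30% in these data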;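 note: 0% = DMSO wells with GLD-1 and probe and 100% = wells lacking GLD-1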
Mcl1 Noxa PPI: Mcl-1/Noxa binding inhibitors, primary screen, biochemical, TR-FRET, 1536-well; inhibition, % at 21.7 µM; 220,000 tested, 1.5% active; TR-FRET Mcl-1/Noxa peptide binding, 2 h; AID 1022, 2008;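 active = compounds that cut the protein-peptide binding signal by more than 50% relative to plate controls in a single-dose test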;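 note: His-tagged Mcl-1 with rhodamine Noxa BH3 peptide and terbium anti-His antibody; 0% = Mcl-1 plus Noxa peptide wells and 100% = peptide-only wells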
MCL1 BIM primary: inhibitors of MCL1 binding to BIM-BH3, primary screen, biochemical, fluorescence polarization; Induced myeloid leukemia cell differentiation protein Mcl-1 (Homo sapiens), Q07820; AID 2057, 2009; GST-MCL1 / FITC-Bim-BH3 fluorescence polarization; 320,000 tested, 0.68% active; inhibition, % at 10.9 µM;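 active = inhibition above the mean inhibition of all tested compounds plus 3 SD, set per campaign, cut at about 40% in these data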;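 note: 0% = DMSO wells and 100% = unlabeled Bim-BH3 peptide control; higher means more loss of mP so more displacement of Bim peptide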
Bim-Mcl-1: inhibitors of Bim peptide binding to Mcl-1, primary screen, biochemical, bead-based flow cytometry, multiplex | inhibition, % at 10 µM | AID 1009, 2008 | Induced myeloid leukemia cell differentiation protein Mcl-1 (Homo sapiens), Q07820 | Bim peptide-Mcl-1 binding | 190,000 tested, 0.1% active; in the data active = inhibition above about 40%;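 note: 0% = no compound tracer wells and 100% = peptide blocker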
* hit, by the source's call.

What do the screens show for `CC1CCN(C(c2ccc(N(C)C)cc2)c2nnnn2Cc2ccc(F)cc2)CC1` (stereo unspecified)?
BCLXL inh: 2; Mcl1-Bid inh: -49; GLD-1 RNA inh: 0; Mcl1 Noxa PPI: 18; MCL1 BIM primary: 1; Bim-Mcl-1: -1

What do the screens show for `Cc1csc(N/N=C/c2ccc(O)c([N+](=O)[O-])c2)n1`?
BCLXL inh: 19; Mcl1-Bid inh: -70; GLD-1 RNA inh: 5; Mcl1 Noxa PPI: 55*; MCL1 BIM primary: 28; Bim-Mcl-1: -1

How did CC(C)(C)CC(C)(C)NC(=S)NC1CCN(Cc2ccccc2)CC1 do in these assays?
BCLXL inh: 1; Mcl1-Bid inh: 92*; GLD-1 RNA inh: -5; Mcl1 Noxa PPI: -3; MCL1 BIM primary: 7; Bim-Mcl-1: -3

How did O=C(Cn1cc(SCc2ccc(F)cc2)c2ccccc21)N1CCOCC1 do in these assays?
BCLXL inh: 10; Mcl1-Bid inh: -24; GLD-1 RNA inh: 8; Mcl1 Noxa PPI: -7; MCL1 BIM primary: 4; Bim-Mcl-1: -5

How did CC(C)c1ccc(NS(=O)(=O)c2ccc3[nH]cc(C(=O)N4CCC(C(N)=O)CC4)c(=O)c3c2)cc1 do in these assays?
BCLXL inh: 4; Mcl1-Bid inh: 59*; GLD-1 RNA inh: -1; Mcl1 Noxa PPI: 6; MCL1 BIM primary: 5; Bim-Mcl-1: -3

What do the screens show for `N#Cc1c(NC(=O)c2ccncc2)sc2c1CCC2`?
BCLXL inh: 11; Mcl1-Bid inh: -45; GLD-1 RNA inh: 3; Mcl1 Noxa PPI: 69*; MCL1 BIM primary: 30; Bim-Mcl-1: 0

What do the screens show for `Cc1ccc(Cl)cc1N1CCN(S(=O)(=O)c2ccc3c(c2)NC(=O)C(C)C(=O)N3)CC1` (stereo unspecified)?
BCLXL inh: 1; GLD-1 RNA inh: 9; MCL1 BIM primary: 2

What do the screens show for `CC1CC(C)CN(C(=S)Nc2ccc3nc4n(c(=O)c3c2)CCCCC4)C1` (stereo unspecified)?
BCLXL inh: 10; Mcl1-Bid inh: -65; GLD-1 RNA inh: 12; Mcl1 Noxa PPI: 4; MCL1 BIM primary: 6; Bim-Mcl-1: -1

What do the screens show for `COc1cc(/C=N/Nc2ccc(C(=O)O)cc2)ccc1O`?
BCLXL inh: 11; Mcl1-Bid inh: -51; GLD-1 RNA inh: 9; Mcl1 Noxa PPI: 63*; MCL1 BIM primary: 13; Bim-Mcl-1: 2

What do the screens show for `Cc1ccc(NC(=O)CN2C(=O)S/C(=C\c3cc(C)n(-c4ccc(C(=O)O)cc4)c3C)C2=O)cc1`?
BCLXL inh: 3; Mcl1-Bid inh: -40; GLD-1 RNA inh: -1; Mcl1 Noxa PPI: 14; MCL1 BIM primary: -2; Bim-Mcl-1: -2

What do the screens show for `CN(C)S(=O)(=O)c1ccc(C(=O)Oc2coc(CSc3ncccn3)cc2=O)cc1`?
BCLXL inh: 1; Mcl1-Bid inh: -28; GLD-1 RNA inh: -6; Mcl1 Noxa PPI: -8; MCL1 BIM primary: 6; Bim-Mcl-1: -1

Results for CCN(CC(=O)Nc1c(F)cccc1F)C(=O)c1cc(S(=O)(=O)N2CCOCC2)ccc1N1CCCC1 ?
BCLXL inh: -9; GLD-1 RNA inh: 5; MCL1 BIM primary: -29

How did Cc1ccc(/C=C2\SC(=S)N(C3CCS(=O)(=O)C3)C2=O)o1 (stereo unspecified) do in these assays?
BCLXL inh: 5; Mcl1-Bid inh: -59; GLD-1 RNA inh: 1; Mcl1 Noxa PPI: -6; MCL1 BIM primary: 14; Bim-Mcl-1: 7

What do the screens show for `CCOC(=O)c1c(NS(=O)(=O)c2ccc(Br)cc2)sc2c1CCC2`?
BCLXL inh: 15; Mcl1-Bid inh: -17; GLD-1 RNA inh: 7; Mcl1 Noxa PPI: 51*; MCL1 BIM primary: 10; Bim-Mcl-1: -4

How did O=C(C(NS(=O)(=O)c1cccs1)c1ccccc1)N1CCN(c2ccccc2)CC1 (stereo unspecified) do in these assays?
BCLXL inh: 31*; Mcl1-Bid inh: -34; GLD-1 RNA inh: 20; Mcl1 Noxa PPI: 14; MCL1 BIM primary: 34; Bim-Mcl-1: 0

What do the screens show for `O=C(N/N=C/c1cccc([N+](=O)[O-])c1)c1ccc(Br)cc1`?
BCLXL inh: 13; Mcl1-Bid inh: 4; GLD-1 RNA inh: -3; Mcl1 Noxa PPI: 32; MCL1 BIM primary: 31; Bim-Mcl-1: -3

How did O=C(/C=C/c1ccco1)Nc1cccc(C(=O)Nc2ccccc2C(=O)O)c1 do in these assays?
BCLXL inh: 17; Mcl1-Bid inh: 6; GLD-1 RNA inh: 3; Mcl1 Noxa PPI: 57*; MCL1 BIM primary: 35

Results for O=C(NC1CCCC1)c1cc(Cl)ccc1[N+](=O)[O-] ?
BCLXL inh: -1; Mcl1-Bid inh: 0; GLD-1 RNA inh: -6; Mcl1 Noxa PPI: 11; MCL1 BIM primary: -4; Bim-Mcl-1: -6

Results for COc1ccc(CNS(=O)(=O)c2ccc(F)c(C(=O)Nc3ccc(OC)cc3)c2)cc1 ?
BCLXL inh: 2; Mcl1-Bid inh: -12; GLD-1 RNA inh: 5; Mcl1 Noxa PPI: 53*; MCL1 BIM primary: 1; Bim-Mcl-1: -2

How did Cc1csc(NC(=O)c2ccc3nc[nH]c3c2)n1 do in these assays?
BCLXL inh: 9; GLD-1 RNA inh: -3; MCL1 BIM primary: 0

What do the screens show for `CC(=O)c1sc2nc(CSc3nncn3C)[nH]c(=O)c2c1C`?
BCLXL inh: -8; Mcl1-Bid inh: 54*; GLD-1 RNA inh: -9; Mcl1 Noxa PPI: 21; MCL1 BIM primary: -16; Bim-Mcl-1: 2

How did Cn1ncc(SCc2ccccc2)c(Cl)c1=O do in these assays?
BCLXL inh: 8; Mcl1-Bid inh: -18; GLD-1 RNA inh: -4; Mcl1 Noxa PPI: 14; MCL1 BIM primary: 7

How did CS(=O)(=O)c1ccc2c(c1)sc1nc(=O)c(/C=C3/C=CC(=O)C(O)=C3)c(N)n12 do in these assays?
BCLXL inh: 1; Mcl1-Bid inh: 6; GLD-1 RNA inh: -21; Mcl1 Noxa PPI: 90*; MCL1 BIM primary: -10

How did Nc1nc2nonc2nc1N1CCCCC1 do in these assays?
BCLXL inh: 34*; Mcl1-Bid inh: -18; GLD-1 RNA inh: 9; Mcl1 Noxa PPI: 3; MCL1 BIM primary: 25; Bim-Mcl-1: 0

What do the screens show for `O=S1(=O)c2ccccc2N=NN1Cc1ccc(Cl)cc1`?
BCLXL inh: 9; Mcl1-Bid inh: 40; GLD-1 RNA inh: 4; Mcl1 Noxa PPI: 53*; MCL1 BIM primary: 10; Bim-Mcl-1: 0

Results for CC(C)OC(=O)c1ccccc1C(=O)c1ccc(N)c([N+](=O)[O-])c1 ?
BCLXL inh: 1; Mcl1-Bid inh: -59; GLD-1 RNA inh: 0; Mcl1 Noxa PPI: 61*; MCL1 BIM primary: -5; Bim-Mcl-1: 4

How did C=C(C)C(=O)Nc1ccc2c(c1)OCCOCCOCCO2 do in these assays?
BCLXL inh: 1; Mcl1-Bid inh: -34; GLD-1 RNA inh: 6; Mcl1 Noxa PPI: 52*; MCL1 BIM primary: -3

Results for O=C(CSc1nnnn1-c1ccc(F)cc1)c1ccc(O)c(O)c1 ?
BCLXL inh: 0; Mcl1-Bid inh: -15; GLD-1 RNA inh: 4; Mcl1 Noxa PPI: 57*; MCL1 BIM primary: 3; Bim-Mcl-1: -1

What do the screens show for `CCOC(=O)C1CCN(c2c(NCCCN(CC)Cc3ccccc3)c(=O)c2=O)CC1`?
BCLXL inh: -4; Mcl1-Bid inh: -19; GLD-1 RNA inh: 7; Mcl1 Noxa PPI: 71*; MCL1 BIM primary: -13; Bim-Mcl-1: -3

From PubChem
